Here are results for 107 molecules from PubChem BioAssay AID686979 (National Center for Advancing Translational Sciences (NCATS), 2013).

Among all 420,000 compounds or so, about 50,000 (12%) were called active. Inconclusive results (about 26%) are left out. Calls come from the whole dose curve; as a rule, active = well fitted inhibition curve with a large enough effect; inconclusive = small, poorly fitted or top-dose-only effect; inactive = flat fitted curve, though single readings scatter. What follows is part of a selection rich in actives, with near analogues and random picks from the rest. Where a call stands in place of a potency, no number is given. Where a SMILES comes first, the peptide text is derived from it. The star is where a group is joined. Bz = O=C(c1ccccc1)*
Potency is the fitted concentration of half-maximal effect.

The nature of this test: qHTS for Inhibitors of human tyrosyl-DNA phosphodiesterase 1 (TDP1): qHTS in cells in presence of CPT. Note: nearly all actives have a fitted effect of over 55% in size. Conditions: chicken DT40 Tdp1-/-;hTDP1 cells + 20 nM CPT, ATP luminescence, 48 h; series mostly up to 46.2 µM. The procedure, abridged:
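Chicken DT40 Tdp1-/- cells complemented with human TDP1, 400 cells/well, exposed to compounds plus 20 nM camptothecin for at least 48 h at 37 C; viability read as ATP content by CellTiter-Glo luminescence.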
(In general: Quantitative high-throughput screening tests each substance at several concentrations.)
In the case of `COc1ccc(C(=O)OCC(=O)NCCCc2ccccc2)cc1OC`, the Potency result was “inactive”. The value for `CCCCN1CC(COCc2ccccc2)OCCS1(=O)=O` (configuration not stated) was “inactive”; that for `CC(C)CN(Cc1c(O)ccc2c(=O)c(-c3ccccc3)coc12)CC(C)C` was 5.17 µM (active); that for `Cc1cc(=O)cc(C)n1-c1ccc(Cl)c(Cl)c1` was “inactive”. The value for `COc1cc2nnn(-c3ccncc3)c2cc1OC` was “inactive”; that for `CCCCNC(=O)C1CCC(=O)N1CCc1ccccc1` (configuration not stated) was “inactive”; that for `CC(=O)c1ccc(NC(=O)C2CCN(S(=O)(=O)c3c(C)noc3/C=C/c3ccc(C)cc3)CC2)cc1` was “inactive”. Then `Cc1ccc(S(=O)(=O)N2CCN(C(=O)CN3C(=O)NC(C)(c4ccc(Cl)cc4)C3=O)CC2)c(C)c1` (configuration not stated), with 23.1 µM (active); and `O=C(NC(Cc1ccccc1)C(=O)N1CCCC1C(=O)O)c1ccccc1` (stereo not drawn) (Bz-Phe-Pro-OH; configuration not given here), with “inactive”; and `O=C(Nc1ccc2c(c1)OCO2)c1cc(-c2cccc(Cl)c2)on1`, with “inactive”. As for `Cc1ccc(C(=O)N/C(=C\c2cccs2)C(=O)NCCc2ccccn2)cc1C`, the Potency result is “inactive”. The value for `N#Cc1ccc[n+](CC(=O)c2ccc(O)c(O)c2)c1` was “inactive”; that for `COc1ccc(CCNS(=O)(=O)c2ccc(Cl)s2)cc1OC` was “inactive”. For the molecule `COC(=O)[C@]1(C)N[C@H](CN(C)C(=O)c2ccc(C(C)(C)C)cc2)[C@@H]2C(=O)N(C)C(=O)[C@@H]21`, the Potency result is “inactive”. Take `COc1ccc(OCC(=O)Nc2ccc(NC(=O)c3ccco3)c(C)c2)cc1`: the Potency entry is “inactive”. The value for `COc1ccc(CNC(=O)c2cc3c(=O)[nH]c4ccc(C)cc4c3s2)c(OC)c1` was 16.4 µM (active); that for `O=C(COC(=O)C12CC3CC(CC(O)(C3)C1)C2)NC12CC3CC(CC(C3)C1)C2` was “inactive”. The value for `COCCNC(=O)c1ccc(S(=O)(=O)c2ccc(Cl)cc2)c(NC(C)=O)c1` was “inactive”; that for `CC1C(=O)Nc2ccccc2N1C(=O)c1ccc(F)cc1F` (configuration not stated) was “inactive”; that for `O=C(O)c1[nH]c2ccccc2c1C(c1cccc(O)c1)c1c(C(=O)O)[nH]c2ccccc12` was “inactive”. In the case of `Cc1c(C)n2c(SCC(=O)NC3CCCC3)nnc2[nH]c1=O`, the Potency result was “inactive”.

As to `Cc1cc(C(=O)NCCCc2ccccc2)no1`, the Potency entry is “inactive”. `CCOC(=O)c1cc2c(=O)n3ccccc3nc2n(CC2CCCO2)c1=NC(=O)c1ccc(C(C)(C)C)cc1` (configuration not stated): the Potency result is “inactive”.

Consider `COc1cccc(-c2nc(S(=O)(=O)c3ccc(C)cc3)c(NCc3ccccc3)o2)c1`, for which the Potency was 16.4 µM (active). In the case of `CS(=O)(=O)c1ccc(-c2nnn(CC(=O)Nc3ccc4c(c3)OCCO4)n2)cc1`, the Potency result is “inactive”. The value for `CCCS(=O)(=O)Nc1ccc(-c2cn3c(n2)SCC3)cc1` was “inactive”; that for `O=C(c1ccc(Br)o1)N1CCN(CCOc2ccccc2)CC1` was “inactive”; that for `O=C(Cn1cc(C(=O)C2CC2)c2ccccc21)Nc1ccccc1Cl` was “inactive”. Then `O=C(Nc1ccc([N+](=O)[O-])cc1)OCCc1ccccn1`, with “inactive”. As to `CN(C)CCCNC(=S)N1CCC(c2nc3ccccc3[nH]2)CC1`, the Potency entry was “inactive”. The value for `COc1ccc(Br)cc1/C=N/Nc1ccc(Cl)c(C(=O)O)c1` was “inactive”; that for `CC1=C(C(=O)N2CCOCC2)CC(CC(=O)NCc2cccs2)C(=O)N1CCCN1CCCC1=O` (configuration not stated) was “inactive”; that for `CCOC(=O)c1ccc(Nc2cc(C)nc3nc(C)nn23)cc1` was “inactive”. On to `COC(=O)c1ccc(CSc2nnc(NC(C)C)s2)cc1`, for which the Potency result was “inactive”. The value for `CC(C)[C@H](CO)Nc1nc(Nc2cc(N)cc(Cl)c2)c2ncn(C(C)C)c2n1` was 4.73 µM (active); that for `O=c1[nH]c2c(c(=O)n1-c1ccccc1)CCO2` was “inactive”; that for `COc1cc(C(=O)Nc2ccc(-n3c(C)nc4ccccc4c3=O)cc2)cc(OC)c1OC` was 16.4 µM (active). The value for `CCCCc1nnc(NC(=O)CS(=O)(=O)Cc2ccccc2)s1` was “inactive”; that for `Cc1oc2ncn(CC(C)C)c(=O)c2c1C(=O)N1CCN(c2ccccc2F)CC1` was “inactive”; that for `O=C(CSc1nc2[nH]ncc2c(=O)[nH]1)Nc1ccc(F)cc1` was “inactive”.

`O=C(CSc1nnc(-c2ccco2)n1Cc1ccccc1)NC(=O)NCc1ccco1`: the Potency result was “inactive”. The value for `Cc1ccc(C)c(NS(=O)(=O)c2c(C)[nH]c(C)c2C(=O)N2CCCCC2)c1` was “inactive”. Then `C/C(=N\NC(=O)c1ccc(CSc2nc(C)cc(C)n2)cc1)C1CCCCC1`, with “inactive”; and `O=C(c1ccc(Cl)c(S(=O)(=O)N2CCCCCC2)c1)N1CCN(c2ccc(O)cc2)CC1`, with 18.4 µM (active); and `FC(F)(F)C1CCCN(c2nsc3ccccc23)C1` (configuration not stated), with 2.31 µM (active). Take `O=C(c1cc2cc(Br)cc(Br)c2oc1=O)N1CCOCC1`: the Potency entry is “inactive”. The value for `COc1ccc(-c2csc3nc(-c4ccccc4F)oc(=O)c23)cc1OC` was 18.4 µM (active); that for `O=C(CC[C@H]1O[C@@H](n2ccc(=O)[nH]c2=O)[C@H](O)[C@@H]1O)N[C@H](Cc1ccccc1)C(=O)NCc1ccco1` was “inactive”; that for `CC(C)CCNC(=O)c1cccnc1Sc1ccccc1` was “inactive”. The value for `O=C(NCCCN1CCCCC1)C1CCCN(c2ncnc3c2nc2n3CCCCC2)C1` (configuration not stated) was “inactive”. On to `CC(=O)Nc1ccc(C(=O)NNC(=O)CCCCC(=O)NNC(=O)c2ccc(NC(C)=O)cc2)cc1`, for which the Potency entry is “inactive”. Then `Nc1nc(COC(=O)CCC(=O)c2ccc(Cl)cc2)nc(Nc2ccccc2)n1`, with “inactive”. On to `Nc1nnc(SCC(=O)Nc2ccc3nc(SCC(=O)Nc4ccccc4)sc3c2)s1`, for which the Potency was 13 µM (active). The value for `COc1ccc(Cl)cc1C=CC=Nc1ccc(S(N)(=O)=O)cc1` was 18.4 µM (active); that for `Cc1cc2c(cc1S(=O)(=O)NCc1ccc(Cl)cc1)OCC(=O)N2` was “inactive”; that for `O=C(CN1C(=O)NC2(CCCCC2)C1=O)NCCc1c[nH]c2ccccc12` was “inactive”.

`Cc1cc(NC(=O)CS(=O)(=O)c2cn(C)c3ccccc23)no1`: the Potency entry was “inactive”.

Regarding `Cc1ccc(C(=O)O)cc1NC(=O)c1ccc(Cn2nc(C)c(Cl)c2C)o1`, the Potency entry was “inactive”. The value for `CC1CN(C(=O)c2ccccc2NS(=O)(=O)c2cccc([N+](=O)[O-])c2)CC(C)O1` (configuration not stated) was “inactive”.

For `CC1CCN(CC(O)COc2ccc(C(=O)c3ccccc3)cc2)CC1` (configuration not stated), the Potency result is “inactive”. Then `CN(Cc1ccc(CNC[C@H]2O[C@@H](n3cnc4c(N)ncnc43)[C@H](O)[C@@H]2O)o1)S(C)(=O)=O`, with “inactive”; and `CCOC(=O)c1cc(OC(=O)c2ccccc2Cl)n(-c2ccccc2)n1`, with “inactive”; and `COc1ccccc1C(=O)Nc1ccc(Nc2ccccc2)cc1`, with “inactive”. The value for `CC(C)(C)Nc1nc(-c2ccccn2)nc2ccccc12` was 4.61 µM (active); that for `Cc1ccc(C(=O)NCCN2CCOCC2)cc1C` was “inactive”; that for `CCCN(CC(=O)Nc1ccccc1C)C(=O)c1ccc(OCC(=O)N2CCOCC2)c(OCC)c1` was “inactive”.

With `O=c1c(/C=N/O)coc2ccc(Cl)cc12`, the Potency result was “inactive”.

For the molecule `O=C(c1cc(-c2ccc(F)cc2)on1)N1CCN(c2ccc(F)cc2)CC1`, the Potency result is “inactive”. Then `COCCN(C(=O)C(C)C)c1nnc(-c2ccc(C(C)(C)C)cc2)s1`, with 20.6 µM (active); and `O=C(Nc1c(C(=O)N2CCN(c3ccc(F)cc3)CC2)oc2ccccc12)c1ccco1`, with 16.4 µM (active). Then `O=C(NNc1c2ccccc2nc2ccccc12)c1cc2ccccc2cc1O`, with 23.1 µM (active); and `Cc1c(C(=O)NCCN2C(=O)S/C(=C\c3cccs3)C2=O)cccc1[N+](=O)[O-]`, with “inactive”; and `CC(=O)Nc1cccc(-c2nc3ccccc3s2)c1C`, with “inactive”. The value for `CCOC(=O)c1sc(=NC(=O)c2ccc(Br)cc2)n(C)c1C` was “inactive”; that for `CC(Oc1ccccc1F)C(=O)NN` (configuration not stated) was “inactive”; that for `Nc1ccccc1SCc1cc([N+](=O)[O-])cc2c1OCOC2` was “inactive”.

Turning to `COc1cccc(NC(=O)CCNS(=O)(=O)c2ccc3c(c2)oc(=O)n3C)c1`, the Potency result was “inactive”. The value for `CC1(c2cccc(N)c2)OCCO1` was “inactive”; that for `COC(=O)CSc1nccc(-c2cccs2)n1` was “inactive”; that for `Cc1ccc(Cc2nnc(SCC(=O)Nc3ccc(C)cc3C)[nH]c2=O)cc1` was “inactive”. The value for `COc1ccc(NC(=O)C2=CC(c3ccc(OC)c(OC)c3)=NS(=O)(=O)N2C)cc1` was 23.1 µM (active); that for `CCN(CC)c1ccc(/C=N/NC(=O)CNC(=O)c2cccnc2)cc1` was “inactive”.

With `COc1cc(OC)cc(-c2nc3ccccc3c(=O)n2NC(=O)c2cccnc2Cl)c1`, the Potency entry was “inactive”. The value for `COc1ccc(NC(=O)COC(=O)c2ccc(NS(=O)(=O)/C=C/c3ccccc3)cc2)cc1` was “inactive”.

For the molecule `CCN(CC(=O)NC(C)C)C(=O)c1cc(S(=O)(=O)N2CCCCC2)ccc1N1CCCCC1`, the Potency entry is “inactive”. Take `CCCOc1ccc(/C(O)=C2/C(=O)C(=O)N(CCN(C)C)C2c2ccc(OC)c(OC)c2)cc1` (configuration not stated): the Potency entry was “inactive”. `CCOc1cccc(-n2nnnc2-c2ccc(OC)cc2)c1`: the Potency is 2.91 µM (active).

As to `O=C(CCN1C(=O)c2ccccc2C1=O)C1=NN[C@@H]2C(=O)N(c3ccc(F)cc3)C(=O)[C@H]12`, the Potency entry was “inactive”. For `COc1ccc(S(=O)(=O)N2CCOCC2)cc1NC(=O)CC1CC2CCC1C2` (configuration not stated), the Potency entry was “inactive”. The value for `CCc1c(Nc2ccccc2C)nc(N)[nH]c1=O` was “inactive”; that for `CCN(CC)N=Nc1cccc(NC(C)=O)c1` was 11.6 µM (active); that for `O=C1CC(N2CCN(c3ccc(F)cc3)CC2)C(=O)N1c1ccccc1` (configuration not stated) was “inactive”. Consider `Cc1cccnc1NC(=O)c1cccc(S(=O)(=O)N2CCN(c3ccc(F)cc3)CC2)c1`, for which the Potency was 18.4 µM (active). The value for `CC(C)c1nc2cc(C(=O)NC(C)c3cnn(C)c3)ccc2o1` (configuration not stated) was “inactive”; that for `O=C(N/N=C/c1ccc(Cl)c(Cl)c1)c1ccc2nc[nH]c2c1` was “inactive”; that for `COc1ccc(C(CNC(=O)c2cccnc2SC)N2CCOCC2)cc1` (configuration not stated) was “inactive”. The value for `CC(C)(C)c1ccc(C(=O)C[N+]2(C)CCCc3ccccc32)cc1` (configuration not stated) was 3.55 µM (active); that for `Cc1cccc(C(C)C)c1NC(=O)COC(=O)C1CC(=O)N(Cc2ccccc2)C1` (configuration not stated) was “inactive”. The value for `COc1cc2[nH]c(=O)n(Cc3ccc(C(=O)NC4CCN(Cc5ccccc5)CC4)cc3)c(=O)c2cc1OC` was “inactive”.

Take `Cc1ccc2nc(COc3cccc(NC(=O)Nc4ccc(C)c(Cl)c4)c3)cc(=O)n2c1`: the Potency result was “inactive”. As for `Cc1c(C#N)c(NC(=O)c2ccccc2)n(Cc2ccccc2)c1C`, the Potency result is “inactive”. Then `OC(COc1ccc(Br)cc1)CN1CCCC1` (configuration not stated), with “inactive”.

Turning to `CCN1CCN(C(=O)N(Cc2ccc(Cl)cc2)S(=O)(=O)c2ccc(C)cc2)CC1`, the Potency entry is “inactive”.

For `COCC1CCCN(Cc2nc(-c3ccc4c(c3)OCO4)no2)C1` (configuration not stated), the Potency entry is “inactive”.

In the case of `COc1ccc(C2(Nc3cccc(F)c3)C(=O)c3ccccc3C2=O)cc1`, the Potency result is “inactive”. Regarding `Cc1ccc2c(C)c(C(=O)N3CCN(c4ccncc4)CC3)oc2c1C`, the Potency is 23.1 µM (active). For the molecule `CC1=C(c2ccc(C)cc2)S(=O)(=O)NC1=NCCCN1CCN(c2cc(C)ccc2C)CC1`, the Potency was 4.61 µM (active).
